Data reported in PubChem BioAssay (NCI).
Compounds without any hit were thinned out: in the full panel of roughly 79,000, 15% have a hit. A number with no mark means an inactive call. Activity calls are given as the source filed them. No stated cut-off is given here; in the data, active means growth inhibition above about 70%; inactive means the rest.

Tests used:
[1] = NCI Yeast Anticancer Drug Screen. Data for the rad50 strain (AID 155);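 further: 0% = growth of vehicle-only cultures of the same strain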; settings: S. cerevisiae rad50 strain growth inhibition, active compounds read high
Method in brief: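 Relative growth inhibition (compound vs vehicle) was measured in yeast with a defined repair-gene alteration.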

[2] = NCI Yeast Anticancer Drug Screen. Data for the mec2-1 strain (AID 157); settings: S. cerevisiae mec2-1 strain, active compounds read high
Method in brief: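 Vehicle-treated cultures served as reference for growth inhibition of compound-exposed mec2-1 yeast.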

[3] = NCI Yeast Anticancer Drug Screen. Data for the sgs1 mgt1 strain (AID 161);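 further: 0% = growth of cultures given vehicle only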; settings: S. cerevisiae sgs1 mgt1 strain, active compounds read high
Method in brief: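 Mutant yeast exposed to compound; growth scored against vehicle-only wells.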

[4] = NCI Yeast Anticancer Drug Screen. Data for the cln2 rad14 strain (AID 165);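 further: 0% = growth equal to vehicle treated cultures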; settings: S. cerevisiae cln2 rad14 strain, active compounds read high
Method in brief: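 Each compound was tested on cln2 rad14 yeast. Inhibition of growth was calculated against vehicle-exposed controls.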

[5] = NCI Yeast Anticancer Drug Screen. Data for the bub3 strain (AID 167); settings: S. cerevisiae bub3 mutant strain, active compounds read high
Method in brief: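 Screening used yeast with an engineered genetic alteration affecting cell cycle control. Compound-exposed cultures were compared with vehicle cultures, and reduced growth was taken as inhibition.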

[6] = NCI Yeast Anticancer Drug Screen. Data for the mlh1 rad18 strain (AID 175); settings: S. cerevisiae mlh1 rad18 strain growth inhibition, active compounds read high
Method in brief: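 Vehicle-treated cultures served as the reference for growth inhibition in a yeast strain carrying DNA damage repair alterations exposed to each compound.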

[7] = at 5.0 µM (retest, dose inferred, filed as 0.5)
[8] = at 50.0 µM (retest, dose inferred, filed as 5.0)

Compound | growth inhibition [1, 7] | growth inhibition [1, 8] | growth inhibition ([1]; at 50.0 µM) | growth inhibition [2, 7] | growth inhibition [2, 8] | growth inhibition ([2]; at 50.0 µM) | growth inhibition [3, 7] | growth inhibition [3, 8] | growth inhibition ([3]; at 50.0 µM) | growth inhibition [4, 7] | growth inhibition [4, 8] | growth inhibition ([4]; at 50.0 µM) | growth inhibition [5, 7] | growth inhibition [5, 8] | growth inhibition ([5]; at 50.0 µM) | growth inhibition [6, 7] | growth inhibition [6, 8] | growth inhibition ([6]; at 50.0 µM)
O=C(O)CCC(=O)c1ccc(C2CCCC2)c2ccccc12 | 1% | 28% | 69.8% | -3% | 24% | 78.8% (active) | 3% | 34% | 68.3% | -17% | 42% | 72.7% (active) | -13% | 46% | 70.3% (active) | -6% | 11% | 86.6% (active)
COc1cccc(C(=O)C(CN(C)C)CN(C)C)c1 | 22% | 70% (active) | 12.2% | 26% | 69% | 30.2% | 24% | 88% (active) | 61% | 24% | 79% (active) | 33% | 24% | 85% (active) | 71.2% (active) | 30% | 93% (active) | 3%
COc1nc(Nc2ccc(/C=C/c3ccc(Nc4nc(OC)nc(N(CCO)CCO)n4)cc3S(=O)(=O)O)c(S(=O)(=O)O)c2)nc(N(CCO)CCO)n1 | -4% | 53% | 14.2% | -4% | 37% | 58.9% | -3% | 51% | 45.8% | -1% | 17% | 5.8% | -4% | 28% | 3.2% | 0% | 49% | 80.4% (active)
CC1(COc2ccccc2OCC2(C)CO2)CO1 (stereo not given) | 5% | 4% | 12.2% | 2% | 1% | 1.15% | 0% | 10% | 7.75% | 2% | 4% | 70.7% (active) | -2% | -3% | 5.6% | 7% | 36% | 5.35%
CCOC(=O)C(Br)C(Br)c1cccc([N+](=O)[O-])c1 (stereo not given) | 97% (active) | 99% (active) | 99.7% (active) | 93% (active) | 100% (active) | 99.8% (active) | 99% (active) | 100% (active) | 99.7% (active) | 92% (active) | 99% (active) | 98% (active) | 98% (active) | 99% (active) | 99.5% (active) | 98% (active) | 99% (active) | 99.6% (active)
CCOC(=O)/C(=C/c1ccccn1)C(=O)c1ccccc1 | 19% | 85% (active) | 85.8% (active) | 18% | 93% (active) | 85.7% (active) | 17% | 85% (active) | 84.8% (active) | 39% | 85% (active) | 76.7% (active) | 67% | 96% (active) | 88.7% (active) | 53% | 94% (active) | 79.6% (active)
O=C1C(c2c[nH]c3ccc(Br)cc23)=Nc2ccc(Br)cc21 | -1% | 2% | 88% (active) | 3% | 21% | 75.8% (active) | -20% | -32% | 85.5% (active) | -6% | -18% | 88.8% (active) | -4% | -2% | 82.2% (active) | 7% | 25% | 73.4% (active)
COc1ccc(NC(=O)CCC(=O)CC(=O)c2ccncc2)cc1 | -9% | 3% | 3.5% | 4% | -2% | -8.65% | 2% | -9% | -6.25% | -5% | 2% | 41.2% | -2% | 1% | 3.25% | -1% | -5% | -14.6%
CCC[CH2][Sn]([CH2]CCC)([S]/C(C#N)=N/N=C/c1ccc(N(C)C)cc1)[S]/C(C#N)=N/N=C/c1ccc(N(C)C)cc1 | 57% | 98% (active) | 97% (active) | 66% | 98% (active) | 92.5% (active) | 52% | 98% (active) | 95.8% (active) | 40% | 94% (active) | 95% (active) | 64% | 99% (active) | 95.8% (active) | 72% (active) | 98% (active) | 95.9% (active)
COc1cc(C(c2cc3c(cc2O)OCO3)N2CCCCC2)cc(OC)c1OC (stereo not given) | -4% | 13% | 25% | 0% | 20% | 34.6% | -5% | -33% | 21.8% | -6% | -3% | 67.5% | -1% | 4% | 31.6% | -6% | 6% | 62.6%
